# Assay results as given in PubChem BioAssay (NCI).
# The panel holds about 83,000 compounds, 20% with a hit somewhere; the sample as a whole holds those more often.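 Interpretation: 100, growth as untreated; towards 0, rising growth inhibition; 0, no net growth; 0 to -100, cell death. Compounds scoring below 10 were considered active.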 Calls of active or inactive are those of the source.
# Tested on: HCT-15 colon
# Test: NCI-60 one-dose screen, 48 h (100 = growth as untreated, 0 = no growth, -100 = all killed)
# Conditions: 10 µM unless noted
# Description: Growth inhibition of the HCT-15 human tumor cell line is measured as a screen for anti-cancer activity. Cells are grown in 96 well plates and exposed to the test compound for 48 hours. Compounds are tested at a single concentration, which is 10^-5 M for most compounds. The reported endpoint is percent growth (GI% or GIPRCNT), where numbers from 0 - 100% represent growth inhibition, and numbers from -100% - 0 represent cell death. For example, a value of 40 represents 60% growth inhibition. A value of 0 means no net growth occurred over the course of the experiment. A value of -40 indicates 40% of cells at the beginning of the experiment died by the end of the experiment. A value of -100 means all cells are dead at the end of the experiment.
# NCI-60 Human Tumor Cell Lines Screen was performed using the standard one-dose NCI protocol, which is described in more detail at https://dtp.cancer.gov/discovery_development/nci-60/default.htm.
# Compounds with GIPRCNT values below 10 were considered active. Activity score was based on GIPRCNT using the following formula: […]
# Score is 0 for GIPRCNT values of 100 or above, 50 for GIPRCNT values of 0, and 100 for GIPRCNT values of -100.
row,SMILES,growth
1,O=C1Nc2ccccc2/C1=C\c1nc(-c2ccccc2F)n2ccccc12,42.3% (inactive)
2,CC(C)CCC[C@@H](C)[C@H]1CC[C@H]2[C@@H]3CC=C4C[C@@H](C(C(=O)O)C(=O)O)CC[C@]4(C)[C@H]3CC[C@]12C,-6.36% (active)
3,O=S(=O)(Nc1ccccc1)c1ccc(C2CC3(Cl)C(Cl)=C(Cl)C2(Cl)C3(Cl)Cl)cc1 (stereo not given),50.6% (inactive)
4,CCOC(=O)c1cnc2ccccc2c1Cl,101% (inactive)
5,O=C(c1ccc(-c2nc(CSc3nc4ccccc4s3)no2)cc1)N1CCSCC1,68.5% (inactive)
6,C=CCc1c2c(c(OC)c3ccoc13)C(=O)/C(=C/c1ccccc1OC)O2,45.2% (inactive)
7,O=CC1(C2(C=O)c3ccccc3-c3ccccc32)c2ccccc2-c2ccccc21,-36.4% (active)
8,COc1cnc2c(c1)C(=O)c1c-2n(CCCNCCO)c(=O)c2ccncc12,23.1% (inactive)
9,Cn1c(-c2ccc(Br)cc2)c(O)c(=O)c2c(F)cccc21,23.9% (inactive)
10,N#CC1CCc2c(c(-c3cn[nH]c3C(F)(F)F)nc3c(F)cc4[nH]ncc4c23)C1 (stereo not given),86.1% (inactive)
11,N#Cc1c(-c2ccc(Cl)cc2)nc(SCC(=O)NC2=NN=C(c3ccccc3)CS2)[nH]c1=O,72.4% (inactive)
12,C/C(=N/O)c1ccc(F)cc1,11.5% (inactive)
13,Cc1nc(N2CCOCC2)sc1S(N)(=O)=O,105% (inactive)
14,OCCOCCN(Cc1ccccn1)Cc1cc(I)cc(I)c1O,24.2% (inactive)
15,Cc1c(-n2nnc(-c3nc4ccccc4s3)c2N)c(=O)n(-c2ccccc2)n1C,98.3% (inactive)
16,CN(C)C1CCN(Cc2ccc(NC(=O)c3cncc(C#Cc4cnc(N)c5ncccc45)c3)cc2C(F)(F)F)CC1,53.2% (inactive)
17,COc1ccc2cc(C(=O)c3coc4ccc(O)cc34)ccc2c1,103% (inactive)
18,CNC(=O)c1cc(Oc2ccc3c(c2)sc2nc(-c4cc(OC)c(OC)c(OC)c4)cn23)ccn1,54.1% (inactive)
19,CC1=C(CCC(C)N(C)Cc2ccc(OCCCN3CCCC3)cc2)C(C)(C)CCC1 (stereo not given),-14% (active)
20,N#Cc1c(-c2ccccc2)cc(-c2ccccc2)n(CCCCCC(=O)Nc2ccccc2N)c1=O,51.7% (inactive)

row,SMILES,growth
1,CN(C)c1ccc(Nc2cc(-c3cccc(OC(F)(F)F)c3)nc3ccc(N4CCCC4)cc23)cc1,-45.5% (active)
2,CNc1nc(S(=O)c2ccc(C#N)cc2)nc2ccccc12 (stereo not given),81% (inactive)
3,COc1ccc(-c2nc3c(c(-c4ccccc4)nn3-c3ccccc3)c(-c3ccc(N4CCN(C)CC4)cc3)c2C#N)cc1,56.2% (inactive)
4,O=C1/C(=C/c2ccc(Cl)cc2)COc2ccc(O)cc21,29.3% (inactive)
5,CC12CCC3c4ccccc4CCC3(CO1)C2 (stereo not given),108% (inactive)
6,CCCCC(=O)Nc1ncc(Cc2ccc(Cl)cc2)s1,40.3% (inactive)
7,N#Cc1cnc(NCCc2ccncc2)nc1-n1cnc2ccccc21,36.8% (inactive)
8,O=[N+]([O-])c1ccc(-c2nc(N3CCOCC3)c3c4c(sc3n2)CCCC4)cc1,97.8% (inactive)
9,O=S(=O)(Nc1ccc(Cl)cc1)c1ccc(-c2cnc(C3CC3)o2)cc1,27.9% (inactive)
10,COc1ccc2c(O)c(/C=C3\N=Nc4ccccc43)oc2c1C[C@@H]1CCNC[C@H]1F,6.86% (active)
11,O=[N+]([O-])c1ccc(N/N=C(/C(=N/Nc2ccc([N+](=O)[O-])cc2)c2ccccc2)c2ccccc2)cc1,16.9% (inactive)
12,O=C(Cn1c(=O)sc2ccccc21)NNS(=O)(=O)c1ccccc1[N+](=O)[O-],103% (inactive)
13,O=C(O)/C(=C\c1ccc(Cl)cc1)c1ccc(Cl)cc1,86.9% (inactive)
14,O=C(NNC(=O)c1ccc(-n2cc(-c3ccccc3)nn2)cc1)Nc1ccccc1,103% (inactive)
15,CCOC(=O)c1c(C)nc2c(c1N)CC(=O)N2Cc1cc(F)cc(Cl)c1,80.5% (inactive)
16,O=C1c2cccnc2C(=O)c2c1c(C(=O)NCCCN1CCCCC1)c1ccccn21,-71.8% (active)
17,O=C(Cn1c(-c2ccc([N+](=O)[O-])cc2)nc2ccccc21)NNC(=O)c1cccnc1,80.9% (inactive)
18,COc1ccc(-c2cn(-c3cc(OC)c(OC)c(OC)c3)c(=O)n2C(C)=O)cc1,90.9% (inactive)
19,COc1ccc(C(c2cc(OC)c(OC)c(OC)c2)N2CCN(c3ccccc3)CC2)cc1 (stereo not given),67.6% (inactive)
20,Cn1cc(-c2csc(-c3ccc(Cl)cc3)n2)c2cccnc21,-31.9% [100 µM] (active)
